# Measured values from PubChem BioAssay (NCATS).
# “And” between values parts separate entries of the source, which are not always exact repeats. Equal values may be shown once. Records with an inconclusive call do not appear. A call without a number means that no potency is given here. Unmarked numbers belong to inactive results. The source made the active and inactive calls. Calls come from the whole dose curve; as a rule, active = well fitted inhibition curve with a large enough effect; inconclusive = small, poorly fitted or top-dose-only effect; inactive = flat fitted curve, though single readings scatter.
# What was measured:
# N140 = test: qHTS profiling for inhibitors of Plasmodium falciparum proliferation (AID 504749); details: P. falciparum in erythrocytes, SYBR Green DNA, 72 h; series mostly up to 28.7 µM
# Method in brief: (§1)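 Infected RBCs, 0.3% parasitemia/2.5% Hct final; cpd 72 h, 37 C, 5% CO2; lysis buffer with saponin/triton/SYBR Green I, o/n RT dark; FI 485/535; norm. to artemisinin (0.29 uM) and DMSO.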
# P93_24 = test: as above; details: P. falciparum in erythrocytes, SYBR Green DNA, 72 h; series mostly up to 28.7 µM
# Method in brief: as §1
# P94_40 = test: as above; details: P. falciparum in erythrocytes, SYBR Green DNA, 72 h; series mostly up to 28.7 µM
# Method in brief: as §1
# PAD = test: as above; details: P. falciparum in erythrocytes, SYBR Green DNA, 72 h; series mostly up to 28.7 µM
# Method in brief: as §1
# PC15 = test: as above; details: P. falciparum in erythrocytes, SYBR Green DNA, 72 h; series mostly up to 28.7 µM
# Method in brief: as §1
# PC26 = test: as above; details: P. falciparum in erythrocytes, SYBR Green DNA, 72 h; series mostly up to 28.7 µM
# Method in brief: as §1
# PC49 = test: as above; details: P. falciparum in erythrocytes, SYBR Green DNA, 72 h; series mostly up to 28.7 µM
# Method in brief: as §1
# SC27B = test: as above; details: P. falciparum in erythrocytes, SYBR Green DNA, 72 h; series mostly up to 28.7 µM
# Method in brief: as §1
# TAB109 = test: as above; details: P. falciparum in erythrocytes, SYBR Green DNA, 72 h; series mostly up to 28.7 µM
# Method in brief: as §1
# TAB113 = test: as above; details: P. falciparum in erythrocytes, SYBR Green DNA, 72 h; series mostly up to 28.7 µM
# Method in brief: as §1
# TAB165 = test: as above; details: P. falciparum in erythrocytes, SYBR Green DNA, 72 h; series mostly up to 28.7 µM
# Method in brief: as §1
# W2 = test: as above; details: P. falciparum in erythrocytes, SYBR Green DNA, 72 h; series mostly up to 28.7 µM
# Method in brief: as §1
# CRL-7250 [1] = test: Cytotoxic Profiling of Annotated Libraries Using Quantitative High-Throughput Screening (AID 1296008); details: Five cell lines viability, CellTiter-Glo ATP luminescence, 48-72 h; max response: hits give low values; note: potency is the fitted concentration of half-maximal effect
# Method in brief: (§2)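 Cytotoxicity was measured as CellTiter-Glo ATP luminescence, read after 10 min at room temperature. Compound treatment of the cells lasted 48 or 72 hr at 37 degrees Celsius in a qHTS format.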
# HEK293 = test: as above; details: Five cell lines viability, CellTiter-Glo ATP luminescence, 48-72 h; max response: hits give low values
# Method in brief: as §2
# HaCat [2] = test: as above; details: Five cell lines viability, CellTiter-Glo ATP luminescence, 48-72 h; max response: hits give low values
# Method in brief: as §2
# KB-3-1 = test: as above; details: Five cell lines viability, CellTiter-Glo ATP luminescence, 48-72 h; max response: hits give low values
# Method in brief: as §2
# NIH3T3 = test: as above; details: Five cell lines viability, CellTiter-Glo ATP luminescence, 48-72 h; max response: hits give low values
# Method in brief: as §2
# HACAT [3] = test: qHTS assay to identify novel small-molecules to repurpose for Merkel cell carcinoma treatment (AID 1296009); details: MCC and control cell lines, CellTiter-Glo viability, 72 h; at 44.8 µM (top of the series) unless noted
# Method in brief: (§3)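 72 hr, 37 degree celsius; NPC 8-pt / MIPE 11-pt dose response; compound pinned in DMSO; CellTiter-Glo, 10 min RT, luminescence; normalized to no-cell and DMSO controls.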
# HEK293T = test: as above; details: MCC and control cell lines, CellTiter-Glo viability, 72 h; at 44.8 µM (top of the series)
# Method in brief: as §3
# CRL-7250 [4] = test: as above; details: MCC and control cell lines, CellTiter-Glo viability, 72 h; series mostly up to 44.8 µM
# Method in brief: as §3
# Note: nearly all actives have a fitted effect of over 60% in size.
smiles,measurement,setting,value
CN(C)CCc1ccc(O)cc1,Potency,N140,inactive
same,Potency,P93_24,inactive
same,Potency,P94_40,inactive
same,Potency,PAD,inactive
same,Potency,PC15,inactive
same,Potency,PC26,inactive
same,Potency,PC49,inactive
same,Potency,SC27B,inactive
same,Potency,TAB109,inactive
same,Potency,TAB113,inactive
same,Potency,TAB165,inactive
same,Potency,W2,inactive
same,max response,CRL-7250 [1],-1.07% and -0.797%
same,max response,HEK293,4.35%
same,outcome,HEK293,inactive
same,max response,HaCat [2],3.93%
same,outcome,HaCat [2],inactive
same,max response,KB-3-1,-1.4% and 4.63%
same,max response,NIH3T3,-1.51% and -2.46%
same,outcome,HACAT [3],inactive
same,outcome,HEK293T,inactive
CC(C)=CC1C(C(=O)OCc2cccc(Oc3ccccc3)c2)C1(C)C (stereo not given),Potency,N140,inactive
same,Potency,P93_24,inactive
same,Potency,P94_40,inactive
same,Potency,PAD,inactive
same,Potency,PC15,inactive
same,Potency,PC26,inactive
same,Potency,PC49,inactive
same,Potency,SC27B,inactive
same,Potency,TAB109,inactive
same,Potency,TAB113,inactive
same,Potency,TAB165,inactive
same,outcome,CRL-7250 [1],inactive
same,outcome,HEK293,inactive
same,max response,HaCat [2],2.03%
same,max response,KB-3-1,3.42%
same,outcome,NIH3T3,inactive
same,outcome,CRL-7250 [4],inactive
same,outcome,HEK293T,inactive
CCCN1CCC[C@@H]2Cc3nc(N)ncc3C[C@H]21,outcome,CRL-7250 [1],inactive
same,max response,HEK293,-17.9%
same,outcome,HaCat [2],inactive
same,max response,KB-3-1,14.3%
same,max response,NIH3T3,-7.61%
same,outcome,CRL-7250 [4],inactive
same,outcome,HACAT [3],inactive
NCC1(CC(=O)O)CCCCC1,Potency,N140,inactive
same,Potency,P93_24,inactive
same,Potency,P94_40,inactive
same,Potency,PAD,inactive
same,Potency,PC15,inactive
same,Potency,PC26,inactive
same,Potency,PC49,inactive
same,Potency,SC27B,inactive
same,Potency,TAB109,inactive
same,Potency,TAB113,inactive
same,Potency,TAB165,inactive
same,Potency,W2,inactive
same,max response,CRL-7250 [1],-5.5% and -5.6%
same,max response,HEK293,4.46%
same,outcome,HEK293,inactive
same,outcome,HaCat [2],inactive
same,max response,KB-3-1,-11.6% and 17.1%
same,max response,NIH3T3,-2.27% and -4.04%
same,outcome,HACAT [3],inactive
same,outcome,HEK293T,inactive
C[C@@H]1[C@@H](C(=O)C[C@H]2O[C@@H]3O[C@]4(C)CC[C@@H]5[C@H](C)CC[C@@H]([C@H]2C)[C@@]35OO4)O[C@@H]2O[C@]3(C)CC[C@H]4[C@H](C)CC[C@@H]1[C@@]24OO3,Potency,CRL-7250 [1],4.18 µM (active)
same,Potency,HEK293,0.332 µM (active)
same,Potency,HaCat [2],5.26 µM (active)
Cc1cc(SCc2sc(-c3ccc(C(F)(F)F)c(F)c3)nc2C)ccc1OCC(=O)O,outcome,CRL-7250 [1],inactive
same,max response,HEK293,-0.859%
same,outcome,HEK293,inactive
same,outcome,HaCat [2],inactive
same,max response,KB-3-1,-0.392%
same,outcome,KB-3-1,inactive
same,max response,NIH3T3,3.63%
same,outcome,NIH3T3,inactive
same,outcome,CRL-7250 [4],inactive
same,outcome,HACAT [3],inactive
same,outcome,HEK293T,inactive
